Screen size: about 48,000 compounds; about 13,000 (27%) showed an effect of 50% or more. Some of the results follow.

This test concerns Wolbachia pipientis. The test is described as follows: Anti-Wolbachia Cell-Based Screen. It counts as functional. On the set-up: scale not given: in the data most compounds retested in dose-response had high values. The following applies: 5 µM.
As for `CN1N=C(C(=O)N2CCCC(CCc3ccccc3F)C2)CCC1=O` (stereo not drawn), the “Percent Effect” value is -18.53%.

`Cc1nn(C)c(N2CCOCC2)c1CNC1CCOc2ccccc21` (stereo not drawn): the “Percent Effect” value was -6.51%. Consider `Cc1ncc(-c2ccnc(N3CCC[C@@H]3CO)n2)c(-c2cccnc2)n1`, for which the “Percent Effect” value was 102.7%. Under `c1cn(CC2CCOCC2)c(-c2cc(CN3CCCC3)cs2)n1` stands 5.864%; under `Clc1ccc2cccnc2c1CN1CCCC(Cn2cncn2)C1` (stereo not drawn), -4.204%; under `COc1cccc(CN(C(=O)NC2CC2)C2CCC(O)CC2)c1` (stereo not drawn), 4.411%. As to `O=C(NCc1cnn2cccnc12)C1CC(=O)N(Cc2cccnc2)C1` (stereo not drawn), the “Percent Effect” value is reported as -5.518%. The same measure for `CS(=O)(=O)NC1CCN(C(=O)NCc2cc[nH]n2)CC1`: 108.2%. `COc1ccc(OC)c2c(C)cc(N(C)CCCO)nc12`: the “Percent Effect” value stood at 19.89%. On to `COCCNc1nc2c(c(NCCc3cccs3)n1)CCNCC2`, for which the “Percent Effect” value was 23.06%. The same measure for `CC1(C)Cc2c(cnn2-c2cccc(F)c2)C(NC2CCSCC2)C1` (stereo not drawn): 7.076%; for `N#Cc1cc2c(=O)n(CC(O)Cc3ccccc3)ccc2[nH]c1=O` (stereo not drawn): -6.856%.

As for `Cn1nccc1C(=O)N1CCC(n2cc(-c3ccsc3)nn2)CC1`, the “Percent Effect” value is on record as -17.39%. In the case of `O=S(=O)(CCNC1CCc2ncnn2C1)c1ccc(Cl)cc1` (stereo not drawn), the “Percent Effect” value is given as 86.02%. `CCC(NCc1cc[nH]n1)c1nc(C(F)(F)F)cs1` (stereo not drawn): the “Percent Effect” value is recorded as -5.752%. The same measure for `CNC(=O)CCCNCc1c(C)nn(CC(C)C)c1N(C)C`: 0.5097%; for `COc1ccc(CNC(=O)C2(C#N)CCCC2)cc1`: -22.34%. As for `CC(=O)N[C@@H]1Cc2ccccc2[C@H]1Nc1nnc(C2CC2)o1`, the “Percent Effect” value is listed as -5.354%. As for `CCCOc1cccc(CNC(=O)CN2CCN(C)CC2C)c1` (stereo not drawn), the “Percent Effect” value is -6.684%. In the case of `Cl.c1cnc(Nc2cc(CCC3CCCNC3)ccn2)cn1` (stereo not drawn), the “Percent Effect” value is 75.77%. In the case of `Cc1ncsc1CNC(=O)N(Cc1ccccc1)CC(C)(C)O`, the “Percent Effect” value was -10.76%.

For the compound `Cc1ccccc1C1CCCN(C(=O)c2c[nH]c(=O)c(Cl)c2)C1` (stereo not drawn), the “Percent Effect” value is reported as 0.979%. As to `NC(=O)C1=NC2=NS(=O)(=O)c3ccccc3N2N1Cc1ccccc1Cl`, the “Percent Effect” value is recorded as -9.423%. Under `COCc1nc(C(=O)NS(=O)(=O)c2ccc(C)s2)cs1` stands -3.012%. As to `COC(=O)CN1Cc2cc3c(cc2NCCC1=O)OCO3`, the “Percent Effect” value was found to be 87.85%. As for `CCOc1ccc(C(=O)N2CCN(c3nccn3C)CC2)cc1.Cl`, the “Percent Effect” value was determined as 123.5%. For `O=C(O)C(F)(F)F.O=S(=O)(C1CC1)N1CCC2(CC1)CC(Oc1cccnc1)CO2` (stereo not drawn), the “Percent Effect” value is 3.761%. As to `COCc1noc(C2(c3ccc(Br)cc3)CCOCC2)n1`, the “Percent Effect” value was -15.05%.

Turning to `Cc1cccc(C(C(=O)N2CC(c3cccnc3)C2)N(C)C)c1` (stereo not drawn), the “Percent Effect” value is reported as -9.21%. For the compound `Cn1cccc1C(O)CNC(=O)COc1ccc(Cl)cc1Cl` (stereo not drawn), the “Percent Effect” value is given as 19.06%. Under `CSCCc1c(-c2ccccc2)ncn1CC(C)(C)N1CCOCC1` stands 0.5421%; under `O=C(CCc1cccs1)N1CCc2[nH]nc(COc3ccccc3)c2C1`, 98.05%; under `Cn1c(SCC(N)=O)nnc1-c1csc2c1CCCC2`, 119.7%. Take `COc1cccc(-c2noc3c2CN(c2ncnc4c2CCC4)CC3)c1`: the “Percent Effect” value was -1.898%. For the compound `COCCN1CCCC2(CCN(c3ncnc(C)c3C)C2)C1=O` (stereo not drawn), the “Percent Effect” value was -47.68%. For `O=C(NC1CCCCC1)N1CCCC1c1nnc2n1CCNC2` (stereo not drawn), the “Percent Effect” value was 105.9%. Turning to `O=C(Nc1cnn(CC(=O)N2CCCO2)c1)c1ccccc1`, the “Percent Effect” value is 1.203%. Consider `Cc1ccc(CN(C)C(=O)NCC(C)(C)CCS(C)(=O)=O)s1`, for which the “Percent Effect” value is recorded as -3.781%. In the case of `CCC1CN(C(=O)c2csc(-c3cnn(C)c3)n2)CCO1` (stereo not drawn), the “Percent Effect” value is listed as 8.184%. `COC(=O)c1ccc(CNC2CC(=O)N(Cc3cccc(F)c3)C2)cc1` (stereo not drawn): the “Percent Effect” value amounted to 2.767%. Under `O=C1NCC2(CCCN(c3ncnc4c3CCC4)CC2)O1` (stereo not drawn) stands 82.73%. For `O=C(O)c1ccnc(-c2ccnc(NCCc3ccc(F)cc3)n2)c1`, the “Percent Effect” value is given as -8.109%. With `O=C1NCC(C(=O)N(Cc2ccc(C(F)(F)F)cc2)C2CC2)N1` (stereo not drawn), the “Percent Effect” value was determined as -7.127%. The same measure for `O=C(Cc1csc(N2CCNC2=O)n1)NCC1(c2ccccc2)CC1`: 8.123%; for `Cc1cc(C)n(C2CCCN(C(=O)c3c[nH]c(=O)c(Cl)c3)C2)n1` (stereo not drawn): -7.23%.

Regarding `O=C(O)C(F)(F)F.O=C(c1c[nH]cn1)N1CCC(F)(F)C2(CCN(c3cnccn3)C2)C1` (stereo not drawn), the “Percent Effect” value was -14.15%. Regarding `Nc1ncc(CN2CCC(CCC(=O)NC3CC3)CC2)cn1`, the “Percent Effect” value is reported as 2.927%. Consider `CN1CCN(C(=O)C2SCCc3sccc32)CC1` (stereo not drawn), for which the “Percent Effect” value is on record as -4.064%. For the compound `NC(=O)C1(CCCc2ccncc2)CCCN1` (stereo not drawn), the “Percent Effect” value is reported as 96.03%. `O=C(c1cnco1)N1C[C@@H]2CC[C@H](Oc3cccc(F)c3)[C@@H]2C1`: the “Percent Effect” value came out at -6.458%.

As to `Cc1ccc(N2CCCN(C(=O)c3cc(CC(C)C)n[nH]3)CC2)nn1`, the “Percent Effect” value is given as 3.453%.

Consider `CS(=O)(=O)c1cccc(S(=O)(=O)NC(=O)CCC2CCCCC2)c1`, for which the “Percent Effect” value is recorded as -13.77%. Regarding `Cn1c(CN2CCOCC2)nnc1C1CCN(C(=O)C2CCCC2)CC1`, the “Percent Effect” value is reported as -7.454%.

For the compound `Cn1c(C(=O)N2CCC(C(=O)N3CCCC3)CC2)c(Cl)c2ccccc21`, the “Percent Effect” value is on record as 1.615%. The same measure for `CC(C)[C@H](Nc1nc(C2CCCC2)nc2c1cnn2C)C(N)=O`: -0.02427%.

Regarding `CCOCC(=O)N1CCCn2c(CN3CCCCC3)nnc2C1`, the “Percent Effect” value is given as 101.4%. The same measure for `Cc1cc(NS(=O)(=O)CC2CCCCO2)ccc1F` (stereo not drawn): 4.819%. Under `O=C1COc2cc(C(=O)NS(=O)(=O)c3ccccc3F)ccc2N1` stands -1.273%; under `O=C1CN(Cc2cnc3c(-c4ccccc4)cnn3c2)CCCN1`, -7.334%; under `O=c1cc(N2CCNCC2)cnn1CCCn1cccn1`, 6.31%.

As for `O=C(NCCCO)C1CC(=O)N(c2n[nH]c3cccc(F)c23)C1` (stereo not drawn), the “Percent Effect” value is on record as 13.85%. Under `Cc1nc(C2CCCN2C(=O)c2cnns2)no1` (stereo not drawn) stands -16.56%. Take `CN(Cc1nc(Cc2cccc(C(F)(F)F)c2)no1)C(C1CC1)C1CC1`: the “Percent Effect” value is given as 104.1%. For the compound `COCCCNC(=O)c1c[nH]c2ccc(OC)cc12`, the “Percent Effect” value was -17.1%.

For the compound `O=C(O)C(F)(F)F.O=C(O)C(F)(F)F.O=C1COC2(COCCN(Cc3cccnc3)C2)CN1c1ccoc1` (stereo not drawn), the “Percent Effect” value is -8.923%. With `CCn1ncc2c1CN(C(=O)c1cc(C)oc1C)CC2COC.O=C(O)C(F)(F)F` (stereo not drawn), the “Percent Effect” value is -2.484%. The same measure for `CCn1nnc2c1C(COC)CN(Cc1cccs1)C2.O=C(O)C(F)(F)F` (stereo not drawn): -4.503%; for `O=C(c1cnc(O)cc1O)N1CCCC(CCc2ccccc2F)C1` (stereo not drawn): 119.6%; for `CN(CC1CCC1)C(=O)Nc1cccnc1-n1cncn1`: -2.5%. In the case of `Cn1nnc2c1CCN(Cc1ccoc1)C2COCc1ccccc1.O=C(O)C(F)(F)F` (stereo not drawn), the “Percent Effect” value is recorded as 14.93%. Under `CC(CNC(=O)N1CCC(CO)CC1)Cc1cccs1` (stereo not drawn) stands -8.447%. For the compound `CC(C)CN(Cc1nc2c(cnn2C)c(=O)[nH]1)C(C)C`, the “Percent Effect” value worked out at -8.165%. As for `Cc1ccc(C(=O)N2C[C@H](OCc3cccnc3)[C@H]3COC[C@H]32)cn1`, the “Percent Effect” value is 93.92%. Under `CCc1noc(CCC(=O)N2CCC(c3ccn[nH]3)C2)n1` (stereo not drawn) stands 80.59%; under `CN(C)S(=O)(=O)N1CCC(c2nnc(C(F)(F)F)o2)CC1`, 9.522%; under `COc1ccc(C(=O)N2CC[C@H](CO)[C@H](O)C2)c(C)c1`, -8.532%. With `C[C@H](O)CNc1cc(-c2ccccc2)ncn1`, the “Percent Effect” value is given as 111.5%. Consider `O=C(O)C(F)(F)F.O=C(O)C(F)(F)F.c1cnc(N2CCCC3(CCN(c4ncccn4)C3)C2)nc1` (stereo not drawn), for which the “Percent Effect” value turned out to be 103.8%.

Turning to `Cc1ccc(C(=O)N2CCc3ncnc(C)c3CC2)cc1F`, the “Percent Effect” value was 4.805%. In the case of `Cc1ccc(C(=O)N2CCc3nc4c(C)csc4c(=O)n3CC2)cn1`, the “Percent Effect” value came to 130.6%.

Take `CC(C)Oc1ncnc2c1CCN(c1cc(C(F)(F)F)ncn1)CC2`: the “Percent Effect” value is recorded as -5.603%. Consider `CCCSCC(=O)N1CCC2(CC1)CC(c1ccccc1)CN(C)C2` (stereo not drawn), for which the “Percent Effect” value is given as -4.07%. On to `Cc1csc(C2CCCCN2C(=O)c2cnn3ccc(C)nc23)n1` (stereo not drawn), for which the “Percent Effect” value is recorded as 2.073%. For the compound `COC(=O)c1cccn1C1CCN(C(=O)c2cc(F)ccc2C)CC1`, the “Percent Effect” value was 95.76%. Under `CCC(O)CNC(=O)C1(N(C)Cc2ccccc2)Cc2ccccc2C1` (stereo not drawn) stands -9.431%; under `O=C(O)C(F)(F)F.O=C1CC[C@]2(CC[C@@H](NCc3ccc4c(c3)OCO4)CC2)N1`, -34.14%. As to `Cc1c(C(N)=O)sc2nc(C(F)(F)F)ccc12`, the “Percent Effect” value is on record as -3.926%. As to `CC(NC(=O)c1cnccn1)c1nnc2ccccn12` (stereo not drawn), the “Percent Effect” value was -8.378%. With `CCOC(C)c1nc(CN2CCC(NC(C)C)CC2)cs1` (stereo not drawn), the “Percent Effect” value is on record as 9.562%. Turning to `O=C(O)C(F)(F)F.O=C([C@@H]1CC[C@@H]2[C@@H](CCN2Cc2cccs2)O1)N1CCCCO1`, the “Percent Effect” value is on record as -2.602%. In the case of `COc1cccnc1NC(=O)c1ccc(COCC(F)(F)F)cc1`, the “Percent Effect” value is recorded as 77.14%. Turning to `O=C(c1cc(-n2cccn2)ccc1Cl)N1CCCC(N2CCCC2)C1` (stereo not drawn), the “Percent Effect” value was found to be 114.1%. In the case of `Cc1ccc(C)c(CS(=O)(=O)CC(=O)NC(C)c2ccc(F)cc2F)c1` (stereo not drawn), the “Percent Effect” value was 34.69%. For the compound `COCc1cccc(C(=O)N2CCCCC2c2nccs2)c1` (stereo not drawn), the “Percent Effect” value is given as 13.03%.

For the compound `Cc1nnc(CN2CCN(CC(O)c3cccc(F)c3)CC2)n1C` (stereo not drawn), the “Percent Effect” value was 8.346%. Under `CCOC(=O)COc1cccc(NC(=O)C2COCCO2)c1` (stereo not drawn) stands -0.4507%; under `Cc1cnccc1CN1CC[C@@](C)(O)[C@H](Oc2cccc(F)c2)C1`, 113.3%. For the compound `Cn1cc(CNCCOc2ccc(F)c(F)c2)c(-c2cccnc2)n1`, the “Percent Effect” value is on record as 7.876%.

As to `O=C(c1ccccn1)N1CCC2(COc3ncccc3S(=O)(=O)N2)C1` (stereo not drawn), the “Percent Effect” value turned out to be 107.8%. As for `COc1ccccc1-c1cc(C(=O)Nc2nc[nH]n2)[nH]n1`, the “Percent Effect” value amounted to 103.1%. Take `CC(=O)N1CCC(NC(=O)c2cc(Cl)ccc2O)CC1`: the “Percent Effect” value is 5.076%. The same measure for `COc1cccc2c1OCC(C(=O)NCc1c(C)noc1C)C2` (stereo not drawn): -13.16%; for `CN1C[C@@H](N)C[C@H]1C(=O)N1CCC(Cc2ccc(F)cc2)CC1`: 81.94%. In the case of `CN(C)C(=O)N1CCC2(CCCN(c3ncccn3)C2)C1.O=C(O)C(F)(F)F` (stereo not drawn), the “Percent Effect” value is 113.7%. As to `O=C(NCc1ccncc1)c1ccc(Cl)cc1F`, the “Percent Effect” value is recorded as 1.231%. Take `CC(C)(CNc1ccccc1S(=O)(=O)C(F)F)N1CCOCC1`: the “Percent Effect” value is recorded as 14.98%. In the case of `CCCc1nccn1-c1ccncc1`, the “Percent Effect” value is reported as 13.78%.

In the case of `CC(C)OC(=O)N1CCC(Nc2ncc(Br)cn2)CC1`, the “Percent Effect” value was -1.588%.

The values above are taken from ChEMBL document CHEMBL3988442, “University of Dundee, Small-Polar-MMV Screening Library” (2021).
